Compounds with a hit are over-represented: about 9.3% of the library has one in this group of screens.
M1 agonist: activates the M1 muscarinic receptor | CHO-M1 cells, Fluo-4 calcium fluorescence, agonist mode; active compounds read high | B-score at 10 µM | actives 3% (n = 64,000) | AID 626;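 active = fluorescence rise, raw or as B-score row- and column-corrected plate score, outside the 99.7% band of its plate's samples, either direction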
Autofluor 339: intrinsic fluorescence of library compounds, ex339/em460 – biochemical, MLSMR library, data from DPM-DC assay, artefact control, profiling panel; compound autofluorescence, ex339/em460 nm, NADH buffer; active compounds read high; 1 = no-compound wells, NADH background; fluorescence fold increase at 10 µM; actives 5.5% (n = 65,000);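 active = at 10 µM, mean starting fluorescence two-fold or more over control wells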;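 note: signal is the first read of a kinetic run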
NADH coupling: blocks coupling enzymes of NAD/NADH assays. coupled PK/LDH NADH assays, four targets. actives 0.02% (n = 65,000). IC50, µM (series often up to 10 µM), without a hit: at the highest dose inhibition;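 active = single-dose screening hits from any of four coupled enzyme assays that gave an IC50 when retested across doses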;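 note: the DPM-DC format reads NADH fluorescence rather than 340 nm absorbance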
A340 absorber: compounds absorbing at 340 nm; fold change at 10 µM; AID 708; 65,000 tested, under 10 active; compound absorbance at 340 nm, fold over control;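 active = at 10 µM dose, initial 340 nm absorbance at least 2 fold that of control wells; inactive = change under 2 fold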;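 note: initial absorbance extrapolated from kinetic A340 decline of NADH oxidation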
Htt clearance: compounds clearing mutant huntingtin protein; inhibition, % at 1.5 µM; HeLa Exon1htt(103Q)mCFP, aggregate imaging; zero = plate's median compound well; actives 0.42% (n = 47,000);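 active = inhibition of aggregate fluorescence above about 70%, also judged a hit by eye on the cell image, limit read from the data, passing the limit was not always enough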;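 note: cells exposed to compound for three days before fixation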
M1 antagonist: M1 muscarinic receptor (rat) antagonism | actives 3.4% (n = 64,000) | P08482 | AID 628 | B-score at 10 µM | CHO-M1 cells, Fluo-4 calcium, ACh EC80 antagonist mode; active compounds read low;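 active = calcium fluorescence response, raw or row-and-column corrected B-score, differing from the plate sample mean either way at a set confidence level, mostly lower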
Target sequence (P08482 whole entry, looked up): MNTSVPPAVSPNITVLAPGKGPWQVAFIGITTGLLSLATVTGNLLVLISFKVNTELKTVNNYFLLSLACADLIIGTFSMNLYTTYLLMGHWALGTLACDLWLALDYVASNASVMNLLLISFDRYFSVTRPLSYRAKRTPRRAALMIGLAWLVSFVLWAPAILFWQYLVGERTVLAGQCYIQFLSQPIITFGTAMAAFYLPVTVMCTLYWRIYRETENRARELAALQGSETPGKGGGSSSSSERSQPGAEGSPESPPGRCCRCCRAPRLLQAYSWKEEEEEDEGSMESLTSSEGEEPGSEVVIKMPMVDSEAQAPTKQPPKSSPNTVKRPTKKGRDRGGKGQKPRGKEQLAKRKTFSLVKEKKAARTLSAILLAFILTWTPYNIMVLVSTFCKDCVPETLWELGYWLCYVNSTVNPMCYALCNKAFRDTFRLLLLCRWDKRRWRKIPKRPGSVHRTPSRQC
M1 antag confirm: M1 muscarinic receptor (rat) antagonism, confirmed; shares compounds with M1 antagonist; CHO-M1 cells, Fluo-4 calcium, ACh EC80 antagonism; active compounds read low; calcium response (max-min fluorescence) at 10 µM; actives 43% (n = 1,700); AID 677;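 active = calcium response below the same-plate mean of wells given acetylcholine alone at its 80%-effect dose, minus 3 SD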;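 note: raw fluorescence intensity difference in arbitrary instrument units and not normalized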
mGluR4 antag: mGluR4 (human) activity, M1 antagonist secondary assay; AID 678; fluorescence response (max-min) at 10 µM; CHO-mGluR4 calcium flux, Fluo-4 fluorescence, glutamate EC80; active compounds read low; shares compounds with M1 antagonist; actives 0.9% (n = 1,700);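 active = fluorescence response below the plate's average for near-maximal glutamate wells, less 3 SD of those wells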;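 note: raw unnormalized fluorescence span taken in the window right after glutamate addition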
* = called active by the depositor; . = not tested or not shown.

SMILES	M1 agonist	Autofluor 339	NADH coupling	A340 absorber	Htt clearance	M1 antagonist	M1 antag confirm	mGluR4 antag
CC/C(=N\NS(C)(=O)=O)c1ccccc1	.	.	.	.	-45.9	.	.	.
CC(=O)c1ccc(S(=O)(=O)N(Cc2cc3cc4c(cc3[nH]c2=O)OCCO4)CC2CCCO2)cc1 (configuration not stated)	-0.871	1.22	3.0%	1.03	20.2	0.244	.	.
CN(CC(=O)Nc1nc2ccccc2s1)S(=O)(=O)c1ccccc1	-0.377	1.19	4.0%	1.02	-15.4	-0.971	.	.
CC1(c2ccc(Cl)cc2)NC(=O)N(CC(=O)N2CCCC2)C1=O (configuration not stated)	-0.613	1.05	5.0%	0.99	-29.8	0.0162	.	.
CCOC(=O)c1[nH]c2ccc(OC)cc2c1NC(=O)CCN1CCC(C)CC1	0.256	2.46*	1.0%	1.01	.	-1.54*	426*	221
CCn1c(N2CCN(C(=O)C34CC5CC(CC(C5)C3)C4)CC2)nc2ccccc21	0.395	1.11	11.0%	1	.	-0.153	.	.
Cc1ccc(-c2nnn(CC(=O)N3CCN(c4ccccc4)CC3)n2)o1	-0.2	1.05	2.0%	1.06	-18.9	-4.16*	641	237
CCOC(=O)c1[nH]c2ccc(OC)cc2c1NC(=O)CCN1CCc2ccccc2C1	1.39	2.26*	5.0%	1.08	-14.3	-3.15*	418*	183
O=C(CC1Oc2ccccc2NC1=O)NC1CC1 (configuration not stated)	0.384	1.11	11.0%	1.03	.	-3.87*	552	196
COc1ccc(N2CCN(C(=O)CNC(=O)Cn3c(C)cc4ccccc4c3=O)CC2)cc1	-0.856	1.52	5.0%	0.99	.	-2.41*	642	245
CCOC(=O)c1c(C)n(C)c2ccc(O)c(CN3CCN(C)CC3)c12	0.148	1.15	4.0%	1.01	-6.5	0.153	.	.
N#Cc1nc(COc2ccc(-c3ccccc3)cc2)oc1NCCCN1CCOCC1	-1.21	1.14	2.0%	1.02	.	-2.98*	545	237
O=c1ccc2cc3c([nH]c4ccc(Br)cc43)oc-2c1O	0.23	1.01	3.0%	0.99	-110.7	-1.43*	629	227
O=C(NC(=O)c1ccccc1)NC1(C(F)(F)F)OCCO1	0.222	1.1	3.0%	1.01	.	-18.8*	695	181
Cc1ccc(-c2nc3cc(C)ccc3o2)cc1	-0.251	0.87	4.0%	1.06	36.5	0.0311	.	.
CC(=O)c1c(C)[nH]c(C(=O)OCC(=O)Nc2ncc(Cl)c(C)c2Cl)c1C	-0.186	1.01	5.0%	1	.	-15.4*	567	234
O=C(CN1CCCC1)Nc1ccc(NC(=O)Nc2ccccc2Cl)cc1	-0.246	1.04	2.0%	0.98	-18.1	-1.73*	580	277
O=C(CCNS(=O)(=O)c1cccc2nonc12)N1CCN(c2cccc(Cl)c2)CC1	0.187	1.06	0.0%	1.05	.	-3.13*	253*	251
CC1Cc2nc(SCC(=O)Nc3nc4ccccc4s3)n(C)c(=O)c2S1 (configuration not stated)	.	.	.	.	39.6	.	.	.
CN1CCCN(C(c2ccccc2)c2ccc(Cl)cc2)CC1 (configuration not stated)	0.805	1.04	1.0%	0.99	.	-16.1*	14*	214
CCc1c(O)nc(SCC(=O)Nc2ccccc2OC)[nH]c1=O	0.618	1.08	0.0%	1.03	.	-1.03*	529	166
COc1cccc(NC(=O)CSc2nnc(-c3cc(C)n(-c4ccccc4)c3C)o2)c1	0.205	1.04	2.0%	1.02	.	-2.6*	504	237
Cc1csc2nc(CCNS(=O)(=O)c3ccc4c(c3)OCCO4)cn12	-1.15	1.03	5.0%	1.05	12.5	-2.58*	649	224
COc1ccccc1N1C(=O)CCC1(C#N)c1ccccc1 (configuration not stated)	-0.516	1.05	2.0%	1	.	0.127	.	.
O=S(=O)(Nc1cccc2c1ccc1cccn12)c1cccs1	.	.	.	.	-30.9	.	.	.
Cc1ccc(NC(=O)COC(=O)C2CC2C)c(S(=O)(=O)N2CCCCC2)c1 (configuration not stated)	-0.443	1.05	7.0%	0.99	.	-2.83*	645	233

Screening results: PubChem, several laboratories
